Results on four compounds are retold here after PubChem BioAssay (EPA / NIEHS).

Details in all cases: mRNA level, 48 h; actives raise or lower the signal
Read-out in assay [1]: Glutamate-cysteine ligase catalytic (GCLC), GCLC (gene 2729)
The assay is described as follows: LTEA_HepaRG_GCLC: Life Technologies and Expression Analysis (LTEA) Assay for Glutamate-cysteine ligase catalytic (GCLC) using HepaRG (AID 2283498). Put shortly: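 Read-out is GCLC transcript level by Fluidigm-based TaqMan qRT-PCR, normalized to three housekeeping genes and fitted in both directions relative to 0.5% DMSO. Human HepaRG cells received chemicals for 48 h, up to 100 uM.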

Read-out in assay [2]: growth arrest and DNA damage 45 (GADD45G), GADD45G (gene 10912)
The assay is described as follows: LTEA_HepaRG_GADD45G: Life Technologies and Expression Analysis (LTEA) Assay for growth arrest and DNA damage 45 (GADD45G) using HepaRG (AID 2283499). The method, boiled down: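 GADD45G transcript level by qRT-PCR (housekeeping-normalized: ACTB, GAPDH, POLR2A) after 48 h chemical treatment of a single HepaRG lot in serum-free induction medium; eight-point half-log series up to 100 uM in 0.5% DMSO, duplicates, up- or down-regulation scored.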

Read-out in assay [3]: Glutamate-cysteine ligase regulatory (GCLM), GCLM (gene 2730)
The assay is described as follows: LTEA_HepaRG_GCLM: Life Technologies and Expression Analysis (LTEA) Assay for Glutamate-cysteine ligase regulatory (GCLM) using HepaRG (AID 2283500). Put shortly: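 Differentiated HepaRG cells exposed 48 h in serum-free induction medium to eight half-log concentrations up to 100 uM (0.5% DMSO). GCLM mRNA by TaqMan qRT-PCR, normalized to ACTB, GAPDH and POLR2A; bidirectional fit versus DMSO.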

Read-out in assay [4]: Heat shock 70 kDa protein 1 (HSPA1A), gene 3303
The assay is described as follows: LTEA_HepaRG_HSPA1A: Life Technologies and Expression Analysis (LTEA) Assay for Heat shock 70 kDa protein 1 (HSPA1A) using HepaRG (AID 2283502). The method, boiled down:
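Human HepaRG cells in serum-free induction medium were exposed in duplicate for 48 h to 8 half-log concentrations, highest 100 uM, in 0.5% DMSO. HSPA1A mRNA read by TaqMan qRT-PCR, normalized to ACTB, GAPDH, POLR2A, fitted bidirectionally against DMSO.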

Read-out in assay [5]: Hypoxia-inducible factor 1-alpha (Homo sapiens) (UniProt Q16665)
The assay is described as follows: LTEA_HepaRG_HIF1A: Life Technologies and Expression Analysis (LTEA) Assay for Hypoxia-inducible factor 1 (HIF1A) Trancription factor using HepaRG (AID 2283503). Put shortly: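 Differentiated HepaRG cells in serum-free induction medium exposed 48 h, in duplicate, to 8-point half-log series from 100 uM in 0.5% DMSO. HIF1A mRNA measured by TaqMan qRT-PCR, normalized to ACTB/GAPDH/POLR2A, fitted bidirectionally versus DMSO.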

Read-out in assay [6]: 3-Hydroxy-3-Methylglutaryl-CoA Synthase 2 (HMGCS2), HMGCS2 (gene 3158)
The assay is described as follows: LTEA_HepaRG_HMGCS2: Life Technologies and Expression Analysis (LTEA) Assay for 3-Hydroxy-3-Methylglutaryl-CoA Synthase 2 (HMGCS2) using HepaRG (AID 2283504). The method, boiled down: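 Readout is HMGCS2 transcript by qRT-PCR, housekeeping-normalised (ACTB/GAPDH/POLR2A) and fitted bidirectionally against 0.5% DMSO. Differentiated HepaRG cells received chemicals 48 h, duplicate wells, eight half-log concentrations topping at 100 uM.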

Read-out in assay [7]: HGF (gene 3082)
The assay is described as follows: LTEA_HepaRG_HGF: Life Technologies and Expression Analysis (LTEA) Assay for Hepatocyte Growth Facto (HGF) using HepaRG (AID 2283505). Put shortly:
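HGF transcript was quantified by TaqMan qRT-PCR against three housekeeping genes after 48 h treatment of HepaRG cells. Exposure ran in duplicate over eight half-log steps topping at 100 uM in 0.5% DMSO vehicle.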

Read-out in assay [8]: Insulin Like Growth Factor 1 (IGF1), IGF1 (gene 3479)
The assay is described as follows: LTEA_HepaRG_IGF1: Life Technologies and Expression Analysis (LTEA) Assay for Insulin Like Growth Factor 1 (IGF1) using HepaRG (AID 2283506). The method, boiled down:
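Differentiated HepaRG cells in serum-free induction medium, exposed 48 h in duplicate to 8 half-log concentrations up to 100 uM in 0.5% DMSO. IGF1 mRNA by Fluidigm qRT-PCR, normalised to ACTB, GAPDH and POLR2A.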

Read-out in assay [9]: Intercellular Adhesion Molecule 1 (ICAM1), ICAM1 (gene 3383)
The assay is described as follows: LTEA_HepaRG_ICAM1: Life Technologies and Expression Analysis (LTEA) Assay for Intercellular Adhesion Molecule 1 (ICAM1) using HepaRG (AID 2283507). The method, boiled down:
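ICAM1 transcript levels measured by qRT-PCR, normalized to three housekeeping genes (ACTB, GAPDH, POLR2A), after 48 h chemical exposure of HepaRG cells. Duplicate eight-point half-log series from 100 uM in 0.5% DMSO; gain or loss fitted against vehicle.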

Read-out in assay [10]: Insulin-like growth factor-binding protein 1 (IGFBP1), IGFBP1 (gene 3484)
The assay is described as follows: LTEA_HepaRG_IGFBP1: Life Technologies and Expression Analysis (LTEA) Assay for Insulin-like growth factor-binding protein 1 (IGFBP1) using HepaRG (AID 2283508). The method, boiled down:
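Read-out is qRT-PCR transcript level normalized to three housekeeping genes, fitted in both directions against 0.5% DMSO. Differentiated HepaRG cells received eight half-log concentrations (top 100 uM) in duplicate for 48 h in serum-free induction medium.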

Read-out in assay [11]: Interleukin 6 (IL6), IL6 (gene 3569)
The assay is described as follows: LTEA_HepaRG_IL6: Life Technologies and Expression Analysis (LTEA) Assay for Interleukin 6 (IL6) using HepaRG (AID 2283509). Put shortly:
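HepaRG, ~100,000 cells/well, 48 h pre-culture; serum-free induction medium; cmpd 8-pt half-log from 100 uM, 0.5% DMSO, duplicate, 48 h. Lysis in RLT, TaqMan qRT-PCR; gain or loss vs DMSO.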

Read-out in assay [12]: Interleukin 6 Receptor (IL6R), IL6R (gene 3570)
The assay is described as follows: LTEA_HepaRG_IL6R: Life Technologies and Expression Analysis (LTEA) Assay for Interleukin 6 Receptor (IL6R) using HepaRG (AID 2283510). Put shortly:
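Differentiated HepaRG cells, plated 48 h, then exposed in duplicate for 48 h in serum-free induction medium to 8 half-log concentrations (top 100 uM, 0.5% DMSO). IL6R mRNA measured by TaqMan qRT-PCR, normalized to ACTB/GAPDH/POLR2A; bidirectional fit vs DMSO.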

Read-out in assay [13]: Potassium channel subfamily K member 1 (KCNK1), KCNK1 (gene 3775)
The assay is described as follows: LTEA_HepaRG_KCNK1: Life Technologies and Expression Analysis (LTEA) Assay for Potassium channel subfamily K member 1 (KCNK1) using HepaRG (AID 2283511). Put shortly:
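Gain or loss of KCNK1 mRNA is the read-out, quantified by qRT-PCR against three housekeeping genes after 48 h chemical treatment of human HepaRG liver cells. Concentrations ran from 100 uM downward in half-log steps, vehicle 0.5% DMSO.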

Read-out in assay [14]: JUN Transcription Factor, JUN (gene 3725)
The assay is described as follows: LTEA_HepaRG_JUN: Life Technologies and Expression Analysis (LTEA) Assay for JUN Transcription Factor using HepaRG (AID 2283513). Put shortly:
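HepaRG cells, 48 h post-plating, exposed 48 h in serum-free induction medium to 8-point half-log series (top 100 uM, 0.5% DMSO), duplicate; mRNA by qRT-PCR (TaqMan, Fluidigm), normalized to ACTB/GAPDH/POLR2A; bidirectional fit vs DMSO.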

Read-out in assay [15]: Lipase C (LIPC), LIPC (gene 3990)
The assay is described as follows: LTEA_HepaRG_LIPC: Life Technologies and Expression Analysis (LTEA) Assay for Lipase C (LIPC) using HepaRG (AID 2283514). The method, boiled down: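 Read-out is LIPC transcript level by TaqMan qRT-PCR, normalized to three housekeeping genes, after 48 h chemical treatment of human HepaRG liver cells. Curves span eight concentrations topping at 100 uM; activity in either direction scored relative to 0.5% DMSO.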

Read-out in assay [16]: Lipoprotein lipase (LPL), LPL (gene 4023)
The assay is described as follows: LTEA_HepaRG_LPL: Life Technologies and Expression Analysis (LTEA) Assay for Lipoprotein lipase (LPL) using HepaRG (AID 2283515). Put shortly:
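Read-out is LPL transcript level by qRT-PCR, normalized to three housekeeping genes and fitted bidirectionally against the DMSO control. Human HepaRG cells received chemicals for 48 h at up to 100 uM.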

Read-out in assay [17]: MicroRNA 122 (MIR122), gene 406906
The assay is described as follows: LTEA_HepaRG_MIR122: Life Technologies and Expression Analysis (LTEA) Assay for MicroRNA 122 (MIR122) using HepaRG (AID 2283516). Note: the transcript read is the microRNA miR-122. Put shortly: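 Differentiated human HepaRG cells in serum-free induction medium exposed 48 h to 8 half-log concentrations from 100 uM in 0.5% DMSO, duplicate. MIR122 quantified by Fluidigm TaqMan qRT-PCR, normalised to ACTB, GAPDH, POLR2A; fold change fitted bidirectionally versus DMSO.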

Read-out in assay [18]: matrix metalloproteinase-10 (MMP10), MMP10 (gene 4319)
The assay is described as follows: LTEA_HepaRG_MMP10: Life Technologies and Expression Analysis (LTEA) Assay for matrix metalloproteinase-10 (MMP10) using HepaRG (AID 2283517). The method, boiled down:
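Gain or loss of MMP10 mRNA is fitted relative to the 0.5% DMSO vehicle. The human hepatic line HepaRG receives a 48-hour serum-free exposure, in duplicate, with a maximum concentration of 100 uM.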

Read-out in assay [19]: Keratin 19 (KRT19), KRT19 (gene 3880)
The assay is described as follows: LTEA_HepaRG_KRT19: Life Technologies and Expression Analysis (LTEA) Assay for Keratin 19 (KRT19) using HepaRG (AID 2283512). The method, boiled down: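 KRT19 transcript measured by TaqMan qRT-PCR, referenced to three housekeeping genes, after HepaRG cells received test chemicals for 48 h. Eight half-log concentrations, top 100 uM, 0.5% DMSO vehicle; increases and decreases both fitted.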

Molecules are shown by their SMILES. The source made the active and inactive calls. Rule for the calls: active = hit-call score of the fitted dose curve at least 0.9, where 1 is the maximum; inactive = score below 0.9.

Sequence of Hypoxia-inducible factor 1-alpha (Homo sapiens) (Q16665 whole entry, looked up): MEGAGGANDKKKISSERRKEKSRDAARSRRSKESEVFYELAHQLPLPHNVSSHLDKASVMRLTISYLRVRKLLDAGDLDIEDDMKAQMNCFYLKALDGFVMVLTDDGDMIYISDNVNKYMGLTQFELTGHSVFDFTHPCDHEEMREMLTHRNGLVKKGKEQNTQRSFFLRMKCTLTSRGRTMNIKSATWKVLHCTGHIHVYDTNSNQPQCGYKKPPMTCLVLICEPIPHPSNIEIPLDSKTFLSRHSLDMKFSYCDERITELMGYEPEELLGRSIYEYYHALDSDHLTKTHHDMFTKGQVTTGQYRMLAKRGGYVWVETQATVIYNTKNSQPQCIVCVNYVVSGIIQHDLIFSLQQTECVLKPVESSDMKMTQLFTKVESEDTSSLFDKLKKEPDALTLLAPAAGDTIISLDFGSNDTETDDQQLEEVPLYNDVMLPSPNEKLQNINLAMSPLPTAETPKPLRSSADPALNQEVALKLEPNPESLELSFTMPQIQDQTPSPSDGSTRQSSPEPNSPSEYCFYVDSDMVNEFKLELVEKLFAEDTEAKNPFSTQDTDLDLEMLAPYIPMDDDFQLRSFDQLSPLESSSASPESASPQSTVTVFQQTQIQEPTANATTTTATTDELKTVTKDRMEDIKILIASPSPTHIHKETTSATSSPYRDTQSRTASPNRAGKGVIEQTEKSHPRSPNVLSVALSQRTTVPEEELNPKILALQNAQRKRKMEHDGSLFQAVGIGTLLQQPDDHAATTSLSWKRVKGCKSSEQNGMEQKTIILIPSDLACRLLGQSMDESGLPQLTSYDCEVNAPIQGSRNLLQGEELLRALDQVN

As to `NC(N)=O`, the result in [1], in assay [2], in [3], in assay [4], in [5] and in [6] was inactive. The call in assay [7], in assay [8], in [9], in assay [10], in assay [11] and in assay [12] was inactive. In addition, the outcome in [13], in assay [14], in assay [15], in [16], in assay [17] and in [18] was inactive.

With `C[C@@H](Oc1ccc(CNC(=O)c2cccnc2Oc2ccc3c(c2)OCO3)c(F)c1)C(=O)O`, the call in assay [1], in assay [3], in assay [4], in [5], in assay [7] and in assay [8] was inactive. Besides, the result in [9], in assay [10], in [11], in [13], in assay [19] and in assay [14] was inactive. Besides, the outcome in assay [15], in assay [16], in [17] and in [18] was inactive. Moreover, in [6], the AC50 (commonly the concentration giving half of the maximal activity seen) is 25.8 µM (active).

Take `C[C@]12C=CC(=O)C=C1CC[C@H]1[C@@H]3C[C@@H](O)[C@](O)(C(=O)CO)[C@@]3(C)C[C@H](O)[C@@]12F`: the compound was called inactive in assay [1], in assay [2], in assay [3], in assay [4], in [5] and in [6]. The compound was called inactive in assay [7], in [8], in [9], in assay [10], in [11] and in assay [13]. In addition, the compound was classed as inactive in assay [14], in assay [15], in assay [16] and in assay [17].

Turning to `c1ccc(C(O[C@@H]2CCCN(CCc3ccc4c(c3)OCO4)C2)c2ccccc2)cc1`, the compound was classed as inactive in [1], in assay [3], in [11], in assay [13], in [14] and in assay [16]. For the same compound, the AC50 in assay [2] is 75.3 µM (active); in assay [4] it was 80.4 µM (active); in assay [5], 78.3 µM (active); in assay [6], 80.8 µM (active); in [7] it was 50 µM (active); in [8], 58 µM (active). Further, the AC50 in [9] is 85.3 µM (active); in assay [10] it was 86.9 µM (active); in assay [19], 40.3 µM (active); in assay [15] it was 76.5 µM (active); in assay [17] it was 69.7 µM (active).
